# From PubChem BioAssay AID540333 (Southern Research Specialized Biocontainment Screening …, 2011)
# Screen size: about 10,000 compounds; about 320 (3.2%) were called active. Only a selection was taken, and actives are over-represented in it overall. Unmarked numbers belong to inactive results. Cut-off read from the data, not from the text of the source: active = CPE inhibition mostly above about 9.1% (no sharp cut-off); inactive = mostly below about 7.2%.
# Assay: antivirals protecting cells from dengue CPE – CPE readout, HTS (AID 540333)
# Settings: Dengue virus CPE inhibition in host cells, at 20 µM; active compounds read high
row,Compound,CPE inhibition
1,O=C(COc1cccc2c1CCN(Cc1ccccc1)C2=O)NCc1ccco1,inactive
2,O=[N+]([O-])c1ccc2nc(-c3ccccc3)cc(-c3ccccc3)c2c1,1.14%
3,Cc1cc(C)c(COc2ccc(/C=N/n3c(C)n[nH]c3=S)cc2)c(C)c1,5.91%
4,CCSc1nc2ccccc2n1C(=O)c1ccc(S(=O)(=O)N2CCCCCC2)cc1,0.17%
5,COc1ccc(COc2ccccc2C(=O)NCc2ccccc2)cc1F,1.67%
6,CCN(CC)S(=O)(=O)c1ccc2oc(C(=O)N3CCc4ccccc4C3)c(C)c2c1,0.865%
7,O=C(NCCc1ccccc1)C(=O)Nc1nccs1,0.515%
8,CC(NC(=O)COC(=O)[C@@H]1CCCN1S(=O)(=O)c1ccccc1F)C12CC3CC(CC(C3)C1)C2 (stereo partly specified),inactive
9,COc1ccc(/C=N/N2CCN(C3c4ccccc4-c4ccccc43)CC2)cc1OC,0.5%
10,O=C(/C=C/c1ccc(Cl)cc1Cl)N(Cc1ccccc1)C1CCS(=O)(=O)C1 (stereo unspecified),38.5% (active)
11,CC(Sc1ncnc2ccccc12)C(=O)Nc1ccc2c(c1)OCCO2 (stereo unspecified),12.4% (active)
12,CCC(=O)c1ccc(-c2ccccc2)cc1,inactive
13,O=C(CNC(=O)c1ccc2ccccc2c1)OCC(=O)N1CCN(S(=O)(=O)c2ccc3ccccc3c2)CC1,inactive
14,S=C(Nc1ccccc1Cl)N1CCN(Cc2ccccc2)CC1,0.465%
15,CCOC(=O)[C@@H]1[C@H]2COc3cc(OC)ccc3[C@H]2N2C(=O)N(c3ccc(F)cc3)C(=O)[C@@]12C,2.49%
16,O=C1N=C(N2CCCC2)CN1c1ccccc1,0.23%
17,COc1ccc([C@@H]2[C@@H]3C(=O)N(C(C)(C)C)C(=O)[C@@H]3[C@]3(Cc4ccccc4)C(=O)N(c4ccc(OC)cc4)C(=O)N23)cc1,0.525%
18,CCn1cc([N+](=O)[O-])c(C(=O)N2N=C(c3ccccc3)CC2c2ccc([N+](=O)[O-])cc2)n1 (stereo unspecified),1.99%
19,O=C(NC1(C(F)(F)F)NC(=O)N(CCc2ccccc2)C1=O)C1CC1 (stereo unspecified),inactive
20,COC(=O)c1ccccc1NC(=S)N(Cc1ccc2c(c1)OCO2)Cc1cc2ccc(OC)cc2[nH]c1=O,23.8% (active)
21,COc1ccc(NS(=O)(=O)c2cccc(NC(=O)CCC(=O)c3ccc(Cl)cc3)c2)cc1,17.3% (active)
